The supplement of paper PMC6555819

tested on: THRa homodimer (NR concentration 90 nM); assay: PBM binding z-score (relative to random genomic background probes); higher = stronger binding; sequences stand for … in GC…GCGATTGACAGCGTAGAATGAAGG
Procedure, shortened: (§1)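 Each nuclear receptor dimer, without ligand, was incubated for 1 h on custom Agilent 4×180K protein-binding microarrays. Binding was detected with antibodies against each partner (one per run), and scanned fluorescence was regression-normalized. The binding z-scores are referenced to random human genomic background probes.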

Sequence | PBM binding z-score
ACTTAAGGGTCAACGAGGTTATAGCACGCGTATA | 1.07
AATACAGGGTCATCGTACGCCAGAGTACGCACAG | 1.73
ATCGAAAGGTCGACCAGGTGAGTATACACCGTTT | 0.391
TTACCAAGGTGAACGGTCGTTGATGCACGCCTTG | 0.872
CCTACTGGGCCAAAAAGGTCATTGATGCCGATAA | 0.474
AGTCAAAGTTCAGGACGAGGTAACGTTAAGCACG | 1.82
CGAACTAGGTCATTGACAGGACAATGAATAGTAA | 0.699
TTACCAAGGTGAAAGGTCGTTGCTGCACGCCTTG | 0.758
GCTAGTTGGTCAGTAAAATGTCACACACCGGTCG | -0.123
TAGCCTAGGTCATGCGGGCCAATATAGTGTCGGC | 0.979
CGTCCAAGGTCGAAGGTCAGTGAAGAGATGACGG | 0.66
TCTAGTTGGTCACGGAGGGCACACACGACGGGTA | 0.258
CCTGCTAGGTCATGGTCAGCGAATCTACAGTATG | 1.16
CCTTACGGGTCACTGACAGGTTATAGCGTTTGGA | 0.417
ACTTACGGGTCTACGAGGTTATAGCACGCGTATA | 0.82
ACTCGGATGACAAAGGTCAGAGCTACGCCAGTGA | 0.0278
CCTACTGGGCCACGAAAGGCCATTGATTCAGTGA | -0.457
ATCGAAAGGTCGACGAGGTGAGTAAACACCGTTT | 0.706

tested on: VDR homodimer (NR concentration 270 nM); assay: as above
Procedure, shortened: as §1

Sequence | PBM binding z-score
TCTCGGAGGACACAAAGGTCAGAGCTTTCCAGAG | 2.06
CGTTCAAGGTCAAAGGTCAGTGAAGAGATGACGG | 3.81
CCAGACAGGTGAGAAGGTAACTCAGCCTCGATTA | 0.403
TAGCCTAGGTCATACAGGGGCCAGTATAGAAAGC | 0.824
CCTACTGGGCCATTCAGAGGTCAATGATCATATG | 1.44
CCTACTGGGCCGTTCAGAGGTCATTGATCATATG | 2.97
ATATGTAGGTTATCTGGGGTCATTCAGACTAGGC | 5.88
GATACAGGGTCAGCTACAGGCCAGAGTATGGAAA | 0.801
CAAACTAGGTCAAGAGGTCAAAGTTCGCTTCCCG | 5.53
ATCGAAAGGTCCAAGGTGAGTATACCCACCCGAA | 0.214
ATATGTAGGATAGCTGGGGTCATTCAGACTAGGC | 5.01
TCGTGTAGGTTACGGGGGCATTCAGGGATGAAGA | 3.98
CGAACTACGTCATCCAGGACAGTGAATACATTGA | 0.313
CGTCAAAGATCAAGGTAACGTAACAGAAAGCAGC | -0.275
CGAACTAGGTCAAGGACAGTAAATCTCCGCACGC | 0.575
AATACAGGGTCACGAGGCCAGAGTAGGTACGAAT | 3.31
TCTAGTTGGTCACGGAGGACACACACGACGGGTA | 0.76
CGTCCAAGGTCAGCGGGTCAGTGAAAGCGACGTG | 1.76
ACGCGGAGGACAAAGGTCAGAGCTACGCCAGTGA | 0.908
CCTTACGGGTCACGTGGTTATAGCACGACGAGCG | 0.82

Sequence | PBM binding z-score
GGAACGAGGTCATTCGAGTTGATAGCATGGCGAT | 6.31
TCTGCTAGGTCATCGATGGTCAGCTAATCTGCTA | -0.0904
ACTTAAGGGTCAACGAGGTTATAGCACGCGTATA | 5.42
AATACAGGGTCATCGTACGCCAGAGTACGCACAG | 4.17
ATCGAAAGGTCGACCAGGTGAGTATACACCGTTT | 1.22
TTACCAAGGTGAACGGTCGTTGATGCACGCCTTG | -0.356
CCTACTGGGCCAAAAAGGTCATTGATGCCGATAA | 2.01
AGTCAAAGTTCAGGACGAGGTAACGTTAAGCACG | 2.56
CGAACTAGGTCATTGACAGGACAATGAATAGTAA | 1.62
TTACCAAGGTGAAAGGTCGTTGCTGCACGCCTTG | 1.74
GCTAGTTGGTCAGTAAAATGTCACACACCGGTCG | 0.162
TAGCCTAGGTCATGCGGGCCAATATAGTGTCGGC | 0.902
CGTCCAAGGTCGAAGGTCAGTGAAGAGATGACGG | 1.14
TCTAGTTGGTCACGGAGGGCACACACGACGGGTA | 0.915
CCTGCTAGGTCATGGTCAGCGAATCTACAGTATG | 0.226
CCTTACGGGTCACTGACAGGTTATAGCGTTTGGA | 1.2
ACTTACGGGTCTACGAGGTTATAGCACGCGTATA | 1.55
ACTCGGATGACAAAGGTCAGAGCTACGCCAGTGA | 1.1
CCTACTGGGCCACGAAAGGCCATTGATTCAGTGA | -0.271
ATCGAAAGGTCGACGAGGTGAGTAAACACCGTTT | 0.649
